# Screen size: about 5,500 compounds; about 2,000 (36%) were called active. Another 18% or so got no clear call; they are omitted. The list shows a part of the results. A number with no mark means an inactive call. No stated cut-off is given here; in the data, active means normalized growth mostly below about 0.91 (no sharp cut-off); inconclusive means no clear call, values can overlap the other calls; inactive means mostly above about 0.92.
# Test: chemical genetic growth profiling, strain panel (AID 1159580);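 further: tested at 20 µM; growth read once vehicle control cultures reached saturation at 30 °C; 1 = growth at the plate median or of vehicle wells; lower values mean less growth of the strain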
# Settings: S. cerevisiae deletion strains, growth OD
smiles,measurement,setting,value
COc1ccc(-c2c(OC)c3c(OC)c4c(cc3oc2=O)OC(C)(C)C=C4)cc1,normalized growth,"locus YBR021W, strain FUR4, hits give low values",1.08
same,normalized growth,"locus YBR229C, strain ROT2, hits give low values",1.03
same,normalized growth,"locus YCL029C, strain bik1, hits give low values",0.974
same,normalized growth,"locus YDL035C, strain GPR1, hits give low values",1.09
same,normalized growth,"locus YDL074C, strain BRE1, hits give low values",1.18
same,normalized growth,"locus YDL101C, strain DUN1, hits give low values",0.99
same,normalized growth,"locus YDL185W, strain tfp1, hits give low values",0.988
same,normalized growth,"locus YDL192W, strain arf1, hits give low values",1.08
same,normalized growth,"locus YDR101C, strain arx1, hits give low values",1.07
same,normalized growth,"locus YDR162C, strain NBP2, hits give low values",1.06
same,normalized growth,"locus YDR318W, strain mcm21, hits give low values",1
same,normalized growth,"locus YDR388W, hits give low values",0.983
same,normalized growth,"locus YDR502C, strain sam2, hits give low values",1.05
same,normalized growth,"locus YEL061C, strain CIN8, hits give low values",1.02
same,normalized growth,"locus YER110C, hits give low values",0.973
same,normalized growth,"locus YER155C, strain BEM2, hits give low values",1.01
same,normalized growth,"locus YER167W, strain BCK2, hits give low values",1.01
same,normalized growth,"locus YGL078C, strain dbp3, hits give low values",1.02
same,normalized growth,"locus YGL086W, strain mad1, hits give low values",1.05
same,normalized growth,"locus YGL248W, strain PDE1, hits give low values",1.07
same,normalized growth,"locus YGR135W, strain pre9, hits give low values",1.02
same,normalized growth,"locus YGR252W, strain gcn5, hits give low values",1.21
same,normalized growth,"locus YHR030C, strain SLT2, hits give low values",1
same,normalized growth,"locus YHR079C, strain IRE1 (second series), hits give low values",0.991
same,normalized growth,"locus YHR094C, strain hxt1, hits give low values",1
same,normalized growth,"locus YHR129C, strain ARP1, hits give low values",1.02
same,normalized growth,"locus YHR200W, strain rpn10, hits give low values",1.04
same,normalized growth,"locus YIL066C, strain RNR3, hits give low values",1.01
same,normalized growth,"locus YIL073C, strain SPO22, hits give low values",1.12
same,normalized growth,"locus YIL125W, strain kgd1, hits give low values",1.02
same,normalized growth,"locus YIR030C, strain dcg1, hits give low values",1.01
same,normalized growth,"locus YJL095W, strain BCK1, hits give low values",1.08
same,normalized growth,"locus YJL134W, strain LCB3, hits give low values",0.991
same,normalized growth,"locus YJL168C, strain set2, hits give low values",1
same,normalized growth,"locus YJL187C, strain SWE1 (second series), hits give low values",1
same,normalized growth,"locus YJR075W, strain HOC1, hits give low values",1
same,normalized growth,"locus YKL009W, strain mrt4, hits give low values",1.03
same,normalized growth,"locus YKL068W, hits give low values",1.03
same,normalized growth,"locus YKL085W, strain MDH1 (second series), hits give low values",1.04
same,normalized growth,"locus YKL085W, strain MDH1, hits give low values",1.04
same,normalized growth,"locus YKL190W, strain CNB1, hits give low values",0.988
same,normalized growth,"locus YKR001C, strain vps1, hits give low values",1.09
same,normalized growth,"locus YLR039C, strain RIC1, hits give low values",1.22
same,normalized growth,"locus YLR058C, strain SHM2, hits give low values",1.01
same,normalized growth,"locus YLR102C, strain apc9, hits give low values",0.972
same,normalized growth,"locus YLR268W, strain sec22, hits give low values",1.04
same,normalized growth,"locus YLR330W, strain CHS5, hits give low values",1.03
same,normalized growth,"locus YLR342W, strain FKS1 (second series), hits give low values",1.03
same,normalized growth,"locus YLR371W, strain rom2, hits give low values",0.992
same,normalized growth,"locus YML016C, strain PPZ1, hits give low values",1.01
same,normalized growth,"locus YML032C, strain rad52, hits give low values",0.987
same,normalized growth,"locus YML124C, strain tub3, hits give low values",1.03
same,normalized growth,"locus YMR078C, strain ctf18, hits give low values",0.993
same,normalized growth,"locus YMR223W, strain ubp8, hits give low values",1.02
same,normalized growth,"locus YMR307W, strain GAS1, hits give low values",1.32
same,normalized growth,"locus YNL067W, strain RPL9B, hits give low values",1
same,normalized growth,"locus YNL153C, strain GIM3, hits give low values",1.01
same,normalized growth,"locus YNL233W, strain BNI4, hits give low values",1.05
same,normalized growth,"locus YNL250W, strain rad50, hits give low values",0.999
same,normalized growth,"locus YNL271C, strain bni1, hits give low values",1.03
same,normalized growth,"locus YNL298W, strain CLA4, hits give low values",1.03
same,normalized growth,"locus YNL307C, strain MCK1, hits give low values",0.967
same,normalized growth,"locus YNR052C, strain pop2, hits give low values",1.02
same,normalized growth,"locus YOL006C, strain TOP1, hits give low values",1.54 [resistant] (active)
same,normalized growth,"locus YOL012C, strain htz1",1.03
same,normalized growth,"locus YOL147C, strain pex11, hits give low values",0.997
same,normalized growth,"locus YOR061W, strain CKA2, hits give low values",1.02
same,normalized growth,"locus YOR069W, strain VPS5, hits give low values",0.993
same,normalized growth,"locus YOR136W, strain idh2, hits give low values",1
same,normalized growth,"locus YOR144C, strain elg1, hits give low values",1.03
same,normalized growth,"locus YOR184W, strain ser1, hits give low values",1.11
same,normalized growth,"locus YOR316C, strain cot1, hits give low values",0.975
same,normalized growth,"locus YPL055C, strain LGE1, hits give low values",1.16
same,normalized growth,"locus YPR119W, strain clb2, hits give low values",0.978
same,normalized growth,"locus YPR141C, strain kar3, hits give low values",1.03
same,normalized growth,"locus YPR163C, strain tif3, hits give low values",1
same,normalized growth,"locus YPR167C, strain met16, hits give low values",1.01
same,normalized growth,"strain wtn01, hits give low values",1.07
